Here are results for 46 compounds from PubChem BioAssay AID1259418 (Broad Institute, 2018).

The whole screen tested about 3,400 compounds, of which about 840 (25%) were called active. Not shown: some 11% with an inconclusive outcome.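 The calls were made as follows: active = fitted half-maximal concentration of signal decrease at or below twice the sample's top tested concentration; inconclusive = flat curve between -70 and -30 percent, or poor fit; inactive = flat within 30 percent, signal rise, or potency above limit.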 The list is a sample of the results. Results with a measured potency or affinity are listed apart.

The nature of the test: T. gondii growth inhibition with IFN-gamma, dose response, cell-based, ME49Luc, HeLa, luciferase, 72 h (AID 1259418). Conditions: T. gondii ME49Luc in IFN-y HeLa, hits give low values, -100% = high-dose IFN-γ control wells; at 19.5 µM unless noted.
`CC(CCc1ccccc1)Nc1nc(-c2ccc(Cl)cc2)nc2ccccc12` (stereo unspecified): the max activity was -14.3% [at 5 µM] (inactive). Under `COc1ccc(-c2nc(N3CCN(c4cccc(C)c4C)CC3)c3ccccc3n2)cc1` stands 17% (inactive).

As for `Cc1ccc(-c2nc3c(s2)CN(C(=O)NCc2ccccc2)CC3)cc1`, the max activity was -24.6% [at 0.35 µM] (inactive).

Regarding `CCCNC(=O)N1CCc2nc(-c3ccc(C)cc3)sc2C1`, the max activity is -30.1% [at 0.16 µM] (inactive). Under `O=C(Nc1ccc(-c2nc(-c3ccccc3)co2)cc1)c1ccccc1F` stands -7.4% [at 10 µM] (inactive). For the compound `COCCN1C(=O)CCC12CCC(NC(=O)c1cc(C)on1)CC2` (stereo unspecified), the max activity is 12.8% (inactive). With `Cc1cc(C)c(S(=O)(=O)N2CCC3(CC2)NCCN=C3NC2CCCC2)cc1C`, the max activity was -17.7% (inactive). With `Cc1cc(C)cc(S(=O)(=O)N2CCC3(CC2)NCCN=C3NC2CCCC2)c1` the figure was 8.57% [at 0.35 µM] (inactive); with `Cc1ccc(S(=O)(=O)N2CCC3(CC2)NCCN=C3NC2CCCC2)cc1C`, 15.2% [at 1.35 µM] (inactive). Turning to `CCOc1ccc(-c2ccc(OCCNC(=O)c3sc(-c4ccccc4)nc3C)nn2)cc1`, the max activity was 10.6% (inactive). As for `O=C(CCn1cnc2cc(-c3noc(Cc4c[nH]c5ccccc45)n3)ccc21)N1CCCC1`, the max activity is 27.3% (inactive). Under `CCCC(=O)Nc1ccc(-c2nc(-c3ccc(C)cc3C)co2)cc1` stands -18.1% [at 1.35 µM] (inactive); under `O=C(COc1ccc(F)cc1)Nc1ccc2c(c1)CCC(=O)N2`, -4.48% [at 1.35 µM] (inactive).

Regarding `Cc1cccc(C(=O)Nc2ccc(-c3nc(-c4ccccc4)co3)cc2)c1`, the max activity was 70.1% (inactive). Take `COc1ccc(-c2nc(Cn3nnc(-c4nc(-c5ccc(SC)cc5)no4)c3C)c(C)o2)cc1`: the max activity was -6.45% [at 5 µM] (inactive). Under `O=S(=O)(c1ccccc1F)N1CC[C@@H]2[C@@H](CO)Nc3ccc(C4=CCCCC4)cc3[C@@H]21` stands 37.4% [at 10 µM] (inactive); under `O=S(=O)(c1ccccc1F)N1CC[C@@H]2[C@H](CO)Nc3ccc(C4=CCCCC4)cc3[C@@H]21`, 7.48% [at 10 µM] (inactive); under `COc1ccccc1S(=O)(=O)N1CC[C@H]2[C@H](CO)Nc3ccc(-c4ccc(C#N)cc4)cc3[C@H]21`, 23% [at 21 µM] (inactive). As to `Cc1cccc(S(=O)(=O)N2CC[C@@H]3[C@H](CO)Nc4ccc(-c5ccccc5F)cc4[C@@H]32)c1`, the max activity was 25.7% [at 10 µM] (inactive). For the compound `O=S(=O)(c1ccccc1F)N1CC[C@H]2[C@H](CO)Nc3ccc(C4=CCCCC4)cc3[C@H]21`, the max activity is 39.3% [at 10 µM] (inactive).

In the case of `CC(=O)NCC(=O)N1CCC2(CC1)CC(c1ccccc1)C(=O)N2` (stereo unspecified), the max activity is 28.8% (inactive). In the case of `COc1ccc(NC(=O)Nc2ccc(-c3nc(-c4cc(C)ccc4C)co3)cc2)c(OC)c1`, the max activity was 9.16% [at 5 µM] (inactive). On to `CS(=O)(=O)NCc1cnc2n1CCN(Cc1cccs1)CC2`, for which the max activity was 48.8% (inactive).

With `CCN1C(=O)CCc2cc(NC(=O)Cc3ccccc3Cl)ccc21`, the max activity is -5.27% [at 0.16 µM] (inactive). With `COc1ccc(-c2nc(NCCC3=CCCCC3)c3ccccc3n2)cc1` the figure was -27.2% [at 1.35 µM] (inactive); with `CN1[C@@H]2Cn3c(ccc(/C=C/c4ccccc4)c3=O)[C@H]1[C@@H](C(=O)NC1Cc3ccccc3C1)[C@@H]2CO`, 15.2% [at 5 µM] (inactive); with `Cc1ccc2c(c1C)-n1cccc1C1(CCN(C(=O)c3ccco3)CC1)N2`, 10.9% [at 0.16 µM] (inactive). With `Cc1ccc(-c2nc(CSc3nc4c(c(=O)[nH]3)CN(Cc3ccc(F)cc3)CC4)c(C)o2)cc1` the figure was 26% [at 0.16 µM] (inactive); with `Cc1oc(-c2ccccc2)nc1CSc1nc2c(c(=O)[nH]1)CN(Cc1ccc(Cl)cc1)CC2`, 14.5% [at 0.16 µM] (inactive). With `Cc1ccc(-c2nc(CSc3nc4c(c(=O)[nH]3)CN(Cc3ccccc3)CC4)c(C)o2)cc1`, the max activity was -18% [at 0.68 µM] (inactive).

On to `COc1ccc(CN2CCc3nc(SCc4nc(-c5ccc(C)cc5)oc4C)[nH]c(=O)c3C2)cc1`, for which the max activity was 16.3% (inactive). With `Cc1nc(-c2ccc(F)cc2)sc1-c1ccc(SCCN2CCOCC2)nn1`, the max activity is 231% (inactive). `O=C(Nc1ccc(F)cc1)Nc1ccc(-c2nc(-c3cccc(Br)c3)co2)cc1`: the max activity is 4.84% [at 10 µM] (inactive). Under `COc1ccc(-c2nc(N3CCCC(C)C3)c3ccccc3n2)cc1` (stereo unspecified) stands 20.4% [at 1.35 µM] (inactive); under `O=C(CCC1N=C2c3ccccc3N=C(SCc3cc(=O)n4ccccc4n3)N2C1=O)NCc1ccc2c(c1)OCO2` (stereo unspecified), 14.1% [at 0.35 µM] (inactive). `O=C(CCC1N=C2c3ccccc3N=C(SCc3cc(=O)n4ccccc4n3)N2C1=O)NCc1cccs1` (stereo unspecified): the max activity was 13.4% [at 0.16 µM] (inactive).

For `CCOC(=O)CSC1=Nc2ccccc2C2=NC(CCC(=O)NCc3cccs3)C(=O)N12` (stereo unspecified), the max activity was 13.6% [at 10 µM] (inactive). Regarding `Cc1ccc(CSC2=Nc3ccccc3C3=NC(CC(=O)NCc4cccs4)C(=O)N23)c(C)c1` (stereo unspecified), the max activity is 21.5% [at 0.68 µM] (inactive).

As for `COc1ccccc1CNC(=O)CC1N=C2c3ccccc3N=C(SCc3ccc(F)cc3)N2C1=O` (stereo unspecified), the max activity was 11.2% [at 10 µM] (inactive). As for `O=C(CC1N=C2c3ccccc3N=C(SCc3cc(=O)n4cc(Cl)ccc4n3)N2C1=O)NCc1cccs1` (stereo unspecified), the max activity is 41.3% [at 0.35 µM] (inactive). As to `Cc1c(Cl)cccc1NC(=O)CN1CCC2(CC1)N=C(c1ccc(F)cc1)C(=O)N2`, the max activity is -21.7% [at 1.35 µM] (inactive). With `Cc1ccc(CC(=O)Nc2ccc(-c3nc(-c4ccc(C)cc4)co3)cc2)cc1` the figure was 19.1% [at 10 µM] (inactive). Under `Cc1oc(-c2ccccc2)nc1Cn1nnc(-c2nc(-c3ccc(Cl)c(F)c3)no2)c1C` stands 7.02% (inactive); under `Cc1cccc(C2=NC3(CCN(CC(=O)Nc4ccc(C)c(F)c4)CC3)NC2=O)c1`, -23% (inactive).

Consider `N#Cc1c(N2C[C@@H]3NCCO[C@H]3C2)c(F)cc2c(=O)c(C(=O)O)cn(C3CC3)c12`, for which the max activity is 13.7% (inactive). Under `COC(=O)Cn1cc(CN2CCCC2c2cc(C(C)C)on2)c2cc(OC)ccc21` (stereo unspecified) stands 14.7% (inactive).
